Unmarked numbers belong to inactive results.
System: Vero E6 infected with SARS-CoV-2
Assay: inhibition of SARS-CoV-2 cytopathic effect; higher = more antiviral protection, active = above 15
Details: 48 h

OCc1cc([C@@H](O)CNCCCCCCOCCOCc2c(Cl)cccc2Cl)ccc1O [vilanterol]
inhibition of SARS-CoV-2 cytopathic effect (1 nM): -1.65% | inhibition of SARS-CoV-2 cytopathic effect (8.33 nM): -1.28% | inhibition of SARS-CoV-2 cytopathic effect (100 nM): 0.86% | inhibition of SARS-CoV-2 cytopathic effect (833.33 nM): -0.19% | inhibition of SARS-CoV-2 cytopathic effect (10000 nM): -2.68%

CCC(=O)O[C@@H]1CC(=O)O[C@H](C)C/C=C/C=C/[C@H](OC(C)=O)[C@H](C)C[C@H](CC=O)[C@H](O[C@@H]2O[C@H](C)[C@@H](O[C@H]3C[C@@](C)(OC(C)=O)[C@@H](OC(=O)CC)[C@H](C)O3)[C@H](N(C)C)[C@H]2O)[C@H]1OC [miocamycin]
inhibition of SARS-CoV-2 cytopathic effect (1 nM): 2.92% | inhibition of SARS-CoV-2 cytopathic effect (8.33 nM): 1.39% | inhibition of SARS-CoV-2 cytopathic effect (100 nM): 1.33% | inhibition of SARS-CoV-2 cytopathic effect (833.33 nM): 3.25% | inhibition of SARS-CoV-2 cytopathic effect (10000 nM): -2.09%

OC1=c2ccccc2=C(NC2CCCCC2)/C1=C\c1ccccc1
inhibition of SARS-CoV-2 cytopathic effect (1 nM): 0.53% | inhibition of SARS-CoV-2 cytopathic effect (8.33 nM): 0.22% | inhibition of SARS-CoV-2 cytopathic effect (100 nM): 0.42% | inhibition of SARS-CoV-2 cytopathic effect (833.33 nM): 13.8% | inhibition of SARS-CoV-2 cytopathic effect (10000 nM): 45.5% (active)

Cc1cc(-c2nc(C(=O)Nc3cn(C4CCOCC4)nc3C(N)=O)co2)ccn1
inhibition of SARS-CoV-2 cytopathic effect (1 nM): -2.34% | inhibition of SARS-CoV-2 cytopathic effect (8.33 nM): -3.32% | inhibition of SARS-CoV-2 cytopathic effect (100 nM): -0.57% | inhibition of SARS-CoV-2 cytopathic effect (833.33 nM): -4.01% | inhibition of SARS-CoV-2 cytopathic effect (10000 nM): -5.6%

CCNC1=Nc2ccc(Cl)cc2C(C)(c2ccccc2)O1 (stereo not given) [etifoxine]
inhibition of SARS-CoV-2 cytopathic effect (1 nM): 2.81% | inhibition of SARS-CoV-2 cytopathic effect (8.33 nM): 2.31% | inhibition of SARS-CoV-2 cytopathic effect (100 nM): 0.13% | inhibition of SARS-CoV-2 cytopathic effect (833.33 nM): 2.41% | inhibition of SARS-CoV-2 cytopathic effect (10000 nM): -2.7%

C=C1C(=O)[C@]23[C@H](O)[C@H]1CC[C@H]2[C@@]12CO[C@]3(O)[C@@H](O)[C@@H]1C(C)(C)CC[C@@H]2O [Oridonin (Isodonol)]
inhibition of SARS-CoV-2 cytopathic effect (1 nM): -0.74% | inhibition of SARS-CoV-2 cytopathic effect (8.33 nM): 1.14% | inhibition of SARS-CoV-2 cytopathic effect (100 nM): 0.8% | inhibition of SARS-CoV-2 cytopathic effect (833.33 nM): 3.78% | inhibition of SARS-CoV-2 cytopathic effect (10000 nM): 43.5% (active)
